Consider 12 compounds from the supplement of paper PMC12494721.

Common to all, as to conditions: incubation time: 27 h, anaerobic, 37 °C
The subject of assay [1] is Clostridium sporogenes DSM 1664. The assay is described as follows: growth (OD595) fold change vs plate DMSO controls (fold change (ratio)); higher = more growth. An outline of the steps:
(§1)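 The reported measure is growth: the fold change against the median of DMSO controls on the plate. Absorbance at 595 nm from anaerobic 96-well mGAM cultures grown for 27 h at 37 °C was blank-subtracted, corrected for background with 20 µM compound solutions in water, and converted to OD with a calibration factor of 5. Fold changes above 1.5 appear as NA, and values are the mean of 2 biological replicates.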

Assay [2] relates to Escherichia coli IAI1. The assay is described as above. An outline of the steps: as §1
Assay [3] deals with Klebsiella aerogenes DSM 30053. The description is as above. An outline of the steps:
as §1

The test system of assay [4] is Ruminococcus gnavus DSM 108212. The assay is described as above. An outline of the steps:
as §1

For assay [5], the system named is Klebsiella aerogenes DSM 30053. Kind of assay: fold change of Histamine concentration vs plate DMSO controls (fold change (ratio)); higher = more amine produced, active = hit call of the paper (significant change in both replicates, either direction). An outline of the steps: (§2)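 Amines were quantified by LC–triple-quadrupole MS in dynamic MRM mode against external calibration curves, with drift correction within each batch. The samples were whole anaerobic mGAM cultures of four gut bacterial strains, grown for 27 h at 37 °C in 80 µL wells and extracted with cold acetonitrile/methanol with 0.1% formic acid, then centrifuged. Values are reported as fold change over DMSO controls on the same plate. The mean of 2 biological replicates is given.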

Assay [6] deals with Clostridium sporogenes DSM 1664. The assay is described as follows: fold change of Tryptamine concentration vs plate DMSO controls (fold change (ratio)); higher = more amine produced, active = hit call of the paper (significant change in both replicates, either direction). An outline of the steps: as §2
For assay [7], the system named is Ruminococcus gnavus DSM 108212. Described as above. An outline of the steps: as §2
For assay [8], the system named is Escherichia coli IAI1. Kind of assay: fold change of Putrescine concentration vs plate DMSO controls (fold change (ratio)); higher = more amine produced, active = hit call of the paper (significant change in both replicates, either direction). An outline of the steps: as §2
The test system of assay [9] is Klebsiella aerogenes DSM 30053. Described as above. An outline of the steps: as §2
Assay [10] relates to Escherichia coli IAI1. Kind of assay: fold change of Cadaverine concentration vs plate DMSO controls (fold change (ratio)); higher = more amine produced, active = hit call of the paper (significant change in both replicates, either direction). An outline of the steps:
as §2

Assay [11] concerns Klebsiella aerogenes DSM 30053. The description is as above. An outline of the steps:
as §2

In assay [12] the test system is Ruminococcus gnavus DSM 108212. The assay is described as follows: fold change of 2-Phenylethylamine concentration vs plate DMSO controls (fold change (ratio)); higher = more amine produced, active = hit call of the paper (significant change in both replicates, either direction). An outline of the steps: as §2

Structures are written as SMILES. Counter-ions that a name gives are not always drawn.

Take `CN1CCCN=C1/C=C/c1cccs1` [Pyrantel tartrate] (20 µM): the growth came to 1.14 in assay [1], 1.04 in the assay with Escherichia coli IAI1 [2], 1.1 in [3] and 1.04 in assay [4]. In addition, in assay [5], the “fold change of Histamine concentration” value was 0.952 (inactive). For the same compound, the “fold change of Tryptamine concentration” value in assay [6] is 1.02 (inactive); in assay [7], 1.08 (inactive). Moreover, the figures for the “fold change of Putrescine concentration” value (in the assay with Escherichia coli IAI1 [8]; in assay [9]) were 1.04 (inactive) and 1 (inactive), respectively. Besides, the figures for the “fold change of Cadaverine concentration” value (in the assay on Escherichia coli IAI1 [10]; in assay [11]) were 1.03 (inactive) and 1.02 (inactive), respectively. For the same compound, the “fold change of 2-Phenylethylamine concentration” value in assay [12] was 1.01 (inactive).

As for `COc1cc(OC)c(C(=O)CCCN2CCCC2)c(OC)c1` [Buflomedil hydrochloride] (20 µM), the growth in assay [1] was found to be 1.11; in the assay with Escherichia coli IAI1 [2] it was 1.03; in assay [3] it was 0.965; in assay [4], 0.743. Besides, the “fold change of Histamine concentration” value in assay [5] is 1.08 (inactive). The “fold change of Tryptamine concentration” value in assay [6] is 1.08 (inactive); in assay [7], 1.03 (inactive). Also, the figures for the “fold change of Putrescine concentration” value (in the assay on Escherichia coli IAI1 [8]; in assay [9]) were 1.04 (inactive) and 1.02 (inactive), respectively. Besides, the figures for the “fold change of Cadaverine concentration” value (with Escherichia coli IAI1 [10]; in [11]) were 1.03 (inactive) and 0.997 (inactive), respectively. The “fold change of 2-Phenylethylamine concentration” value in assay [12] was 0.992 (inactive).

As for `CC1=Nc2ccc(Cl)cc2S(=O)(=O)N1` [Diazoxide] (20 µM), the growth is 1.06 in assay [1], 1.01 in the assay with Escherichia coli IAI1 [2], 0.986 in assay [3] and 1.21 in assay [4]. In addition, the “fold change of Histamine concentration” value in assay [5] is 1.1 (inactive). Besides, the “fold change of Tryptamine concentration” value in assay [6] was 1.09 (inactive); in assay [7], 1.16 (inactive). Further, the entries for the “fold change of Putrescine concentration” value (in the assay with Escherichia coli IAI1 [8]; in assay [9]) were 0.991 (inactive) and 1.06 (inactive), respectively. Besides, the “fold change of Cadaverine concentration” value in the assay on Escherichia coli IAI1 [10] was 0.943 (inactive); in assay [11] it was 1.1 (inactive). Further, the “fold change of 2-Phenylethylamine concentration” value in [12] was 1.35 (active).

Take `C=CCOc1ccc(CC(=O)O)cc1Cl` [Alclofenac] (20 µM): the growth in [1] is 0.943; in the assay with Escherichia coli IAI1 [2] it was 1.06; in [3] it was 0.98; in [4] it was 1. In addition, in assay [5], the “fold change of Histamine concentration” value is 0.998 (inactive). For the same compound, the “fold change of Tryptamine concentration” value in assay [6] and in assay [7] was 1.05 (inactive) each time. Moreover, the “fold change of Putrescine concentration” value in the assay on Escherichia coli IAI1 [8] is 1.02 (inactive); in [9] it was 0.974 (inactive). For the same compound, the figures for the “fold change of Cadaverine concentration” value (with Escherichia coli IAI1 [10]; in [11]) were 0.97 (inactive) and 0.991 (inactive), respectively. In addition, the “fold change of 2-Phenylethylamine concentration” value in [12] is 1.09 (inactive).

As for `CNCCC(Oc1ccccc1OC)c1ccccc1` (centres undefined) [Nisoxetine hydrochloride] (20 µM), the growth in assay [1] was determined as 0.994; with Escherichia coli IAI1 [2], 0.74; in assay [3], 0.914; in assay [4], 0.975. The “fold change of Histamine concentration” value in [5] is 1.02 (inactive). Further, the figures for the “fold change of Tryptamine concentration” value in [6] and in assay [7] were 0.993 (inactive) and 1.01 (inactive), respectively. The “fold change of Putrescine concentration” value in the assay with Escherichia coli IAI1 [8] is 0.707 (inactive); in [9], 0.978 (inactive). Further, the “fold change of Cadaverine concentration” value in the assay with Escherichia coli IAI1 [10] is 1.18 (inactive); in assay [11], 0.983 (inactive). Also, the “fold change of 2-Phenylethylamine concentration” value in assay [12] was 0.92 (inactive).

With `CN(C)CCn1nnnc1SCC1=C(C(=O)O)N2C(=O)[C@@H](NC(=O)Cc3csc(N)n3)[C@H]2SC1` [Cefotiam hydrochloride] (20 µM), the growth in assay [1] came out at 0; in the assay on Escherichia coli IAI1 [2] it was 0.00521; in assay [3], 1.05; in assay [4], 0.248. Moreover, the “fold change of Histamine concentration” value in assay [5] is 1.27 (inactive). For the same compound, the “fold change of Tryptamine concentration” value is 0.0154 (active) in assay [6] and 0.0411 (active) in assay [7]. Besides, the “fold change of Putrescine concentration” value in the assay on Escherichia coli IAI1 [8] was 0.121 (active); in assay [9], 1.08 (inactive). The “fold change of Cadaverine concentration” value in the assay on Escherichia coli IAI1 [10] is 0.522 (active); in assay [11], 1.14 (inactive). Moreover, the “fold change of 2-Phenylethylamine concentration” value in assay [12] was 0.0464 (active).

For the compound `CC(C)Nc1ncccn1` [Isaxonine] (20 µM), the growth in [1] stood at 1.12; in the assay with Escherichia coli IAI1 [2] it was 0.989; in [3], 1.07; in [4], 1.01. Also, in assay [5], the “fold change of Histamine concentration” value is 0.936 (inactive). Also, the “fold change of Tryptamine concentration” value in assay [6] was 1.05 (inactive); in assay [7], 0.919 (inactive). Besides, the “fold change of Putrescine concentration” value in the assay with Escherichia coli IAI1 [8] was 1 (inactive); in [9], 1.04 (inactive). In addition, the “fold change of Cadaverine concentration” value (with Escherichia coli IAI1 [10]; in assay [11]) was 1.01 (inactive) in each case. Further, the “fold change of 2-Phenylethylamine concentration” value in assay [12] was 0.894 (inactive).

For the compound `CCOC(=O)c1c(N)sc2c1CCN(Cc1ccccc1)C2` [Tinoridine hydrochloride] (20 µM), the growth in assay [1] worked out at 1.15; with Escherichia coli IAI1 [2], 0.977; in assay [3] it was 0.967; in assay [4], 1.14. Further, the “fold change of Histamine concentration” value in assay [5] was 1.03 (inactive). Further, the “fold change of Tryptamine concentration” value in assay [6] is 0.982 (inactive); in assay [7], 0.922 (inactive). For the same compound, the “fold change of Putrescine concentration” value was 1.01 (inactive) in the assay with Escherichia coli IAI1 [8] and 1 (inactive) in [9]. Moreover, the figures for the “fold change of Cadaverine concentration” value (in the assay with Escherichia coli IAI1 [10]; in assay [11]) were 0.954 (inactive) and 0.976 (inactive), respectively. For the same compound, the “fold change of 2-Phenylethylamine concentration” value in [12] was 0.875 (inactive).

For the compound `CCN(CC)CCNC(C(=O)OCCC(C)C)c1ccccc1` (centres undefined) [Camylofine chlorhydrate] (20 µM), the growth in assay [1] came to 1.11; in the assay on Escherichia coli IAI1 [2], 0.997; in assay [3], 1.02; in assay [4], 0.857. Also, the “fold change of Histamine concentration” value in assay [5] was 1.04 (inactive). The entries for the “fold change of Tryptamine concentration” value in assay [6] and in [7] were 0.953 (inactive) and 0.943 (inactive), respectively. The figures for the “fold change of Putrescine concentration” value (in the assay on Escherichia coli IAI1 [8]; in [9]) were 0.998 (inactive) and 1 (inactive), respectively. The “fold change of Cadaverine concentration” value in the assay on Escherichia coli IAI1 [10] is 0.985 (inactive); in assay [11], 0.988 (inactive). Also, the “fold change of 2-Phenylethylamine concentration” value in assay [12] was 0.94 (inactive).

In the case of `Cc1nc(C)c(Cl)c(O)c1Cl` [Clopidol] (20 µM), the growth was 1.18 in assay [1], 1.01 with Escherichia coli IAI1 [2], 1.04 in [3] and 1.14 in assay [4]. Besides, in [5], the “fold change of Histamine concentration” value is 1 (inactive). The “fold change of Tryptamine concentration” value in assay [6] is 0.998 (inactive); in assay [7], 1.01 (inactive). In addition, the “fold change of Putrescine concentration” value with Escherichia coli IAI1 [8] is 1.02 (inactive); in [9] it was 0.991 (inactive). Moreover, the “fold change of Cadaverine concentration” value in the assay with Escherichia coli IAI1 [10] is 1.02 (inactive); in assay [11], 0.985 (inactive). In addition, in [12], the “fold change of 2-Phenylethylamine concentration” value was 1.01 (inactive).

Regarding `CC(=O)CC(c1ccc([N+](=O)[O-])cc1)c1c(O)c2ccccc2oc1=O` (centres undefined) [Acenocoumarol] (20 µM), the growth in assay [1] turned out to be 0.894; in the assay on Escherichia coli IAI1 [2], 1.02; in assay [3], 1.02; in [4] it was 0.886. Moreover, the “fold change of Histamine concentration” value in assay [5] is 0.909 (inactive). Also, the “fold change of Tryptamine concentration” value in [6] is 0.94 (inactive); in assay [7], 1.01 (inactive). Moreover, the figures for the “fold change of Putrescine concentration” value (in the assay on Escherichia coli IAI1 [8]; in assay [9]) were 1.05 (inactive) and 0.989 (inactive), respectively. Besides, the “fold change of Cadaverine concentration” value (in the assay with Escherichia coli IAI1 [10]; in [11]) was 1.01 (inactive) each time. In addition, the “fold change of 2-Phenylethylamine concentration” value in assay [12] was 1.02 (inactive).

With `O=C1O[C@H]([C@@H](O)CO)C(O)=C1O` [Ascorbic acid] (20 µM), the growth amounted to 1.01 in assay [1], 1.03 with Escherichia coli IAI1 [2], 0.981 in [3] and 0.975 in assay [4]. In addition, the “fold change of Histamine concentration” value in assay [5] was 1.08 (inactive). The “fold change of Tryptamine concentration” value in assay [6] is 1.05 (inactive); in assay [7] it was 1.06 (inactive). Also, the “fold change of Putrescine concentration” value in the assay on Escherichia coli IAI1 [8] is 1.01 (inactive); in assay [9], 0.978 (inactive). In addition, the “fold change of Cadaverine concentration” value in the assay with Escherichia coli IAI1 [10] was 1.03 (inactive); in assay [11], 1.04 (inactive). The “fold change of 2-Phenylethylamine concentration” value in assay [12] was 1.03 (inactive).
